# High-throughput results as filed in PubChem.
# An excerpt weighted towards active compounds, which were near 2.8% of everything screened.
# Env fusion inh = blocks HIV Env-driven cell-cell fusion. HeLa-JRFL Env/CEM21 cell fusion, luciferase. inhibition, % at 12.3 µM. hit rate 1.1% among 360,000. AID 651610;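 active = mean replicate inhibition score of at least 50 and every replicate individually at or above 50; inconclusive = only one of the two criteria met; inactive = mean below 50 and not all replicates reaching 50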
# Shn3 3UTR inh = inhibitors of Schnurri-3 3'UTR reporter in osteoblasts. AID 588674. inhibition, % at 12.5 µM. hit rate 0.52% among 360,000. Clone20 osteoblast Shn3 3'UTR firefly luciferase, 24 h;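 active = mean inhibition of at least 75% with every replicate also reaching 75%; inconclusive = mean inhibition at least 75% but some replicate below; inactive = mean inhibition below 75%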
# EBV LMP1 NFkB = inhibitors of Epstein-Barr LMP1-induced NF-kappaB reporter. inhibition, % at 12.5 µM. LMP1-induced NF-kappaB luciferase reporter cells, luminescence. hit rate 0.69% among 350,000; in the data active = inhibition above about 41%; inconclusive = no clear call, values can overlap the other calls
# Glyco luc inh = N-linked glycosylation inhibition; D54 ERlucT glycosylation luciferase reporter, 24 h; percent of 100 nM tunicamycin response; hit rate 0.23% among 360,000; reporter increase, % at 12.5 µM;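 active = mean luciferase reporter signal, scaled so untreated is 0 and the glycosylation-blocking control 100, at or above a set limit in every replicate; inconclusive = mean reaches the limit but not every replicate does; inactive = mean below the limit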;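 also: luciferase carries N-glycosylation sites so blocking glycosylation raises the light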
# PAX8 inh HTS = lowers PAX8-driven luciferase in RMG-I cells; RMG-I TPO-luciferase reporter, SteadyGlo, 24 h; inhibition, % at 12.6 µM; hit rate 1.2% among 360,000;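 active = mean replicate inhibition at least 60% with every replicate also reaching 60%; inconclusive = only one of the two criteria is met; inactive = mean below 60% and not all replicates reaching 60%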;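 also: luciferase light reporting Pax8 driven TPO promoter activity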
# NSD2 inh = inhibitors of human histone methyltransferase NSD2; inhibition, % at 12.5 µM; O96028; NSD2 peptide methylation, AlphaScreen, 120 min; hit rate 0.54% among 310,000; in the data active = inhibition above about 50%
# Target sequence (O96028 whole entry, looked up): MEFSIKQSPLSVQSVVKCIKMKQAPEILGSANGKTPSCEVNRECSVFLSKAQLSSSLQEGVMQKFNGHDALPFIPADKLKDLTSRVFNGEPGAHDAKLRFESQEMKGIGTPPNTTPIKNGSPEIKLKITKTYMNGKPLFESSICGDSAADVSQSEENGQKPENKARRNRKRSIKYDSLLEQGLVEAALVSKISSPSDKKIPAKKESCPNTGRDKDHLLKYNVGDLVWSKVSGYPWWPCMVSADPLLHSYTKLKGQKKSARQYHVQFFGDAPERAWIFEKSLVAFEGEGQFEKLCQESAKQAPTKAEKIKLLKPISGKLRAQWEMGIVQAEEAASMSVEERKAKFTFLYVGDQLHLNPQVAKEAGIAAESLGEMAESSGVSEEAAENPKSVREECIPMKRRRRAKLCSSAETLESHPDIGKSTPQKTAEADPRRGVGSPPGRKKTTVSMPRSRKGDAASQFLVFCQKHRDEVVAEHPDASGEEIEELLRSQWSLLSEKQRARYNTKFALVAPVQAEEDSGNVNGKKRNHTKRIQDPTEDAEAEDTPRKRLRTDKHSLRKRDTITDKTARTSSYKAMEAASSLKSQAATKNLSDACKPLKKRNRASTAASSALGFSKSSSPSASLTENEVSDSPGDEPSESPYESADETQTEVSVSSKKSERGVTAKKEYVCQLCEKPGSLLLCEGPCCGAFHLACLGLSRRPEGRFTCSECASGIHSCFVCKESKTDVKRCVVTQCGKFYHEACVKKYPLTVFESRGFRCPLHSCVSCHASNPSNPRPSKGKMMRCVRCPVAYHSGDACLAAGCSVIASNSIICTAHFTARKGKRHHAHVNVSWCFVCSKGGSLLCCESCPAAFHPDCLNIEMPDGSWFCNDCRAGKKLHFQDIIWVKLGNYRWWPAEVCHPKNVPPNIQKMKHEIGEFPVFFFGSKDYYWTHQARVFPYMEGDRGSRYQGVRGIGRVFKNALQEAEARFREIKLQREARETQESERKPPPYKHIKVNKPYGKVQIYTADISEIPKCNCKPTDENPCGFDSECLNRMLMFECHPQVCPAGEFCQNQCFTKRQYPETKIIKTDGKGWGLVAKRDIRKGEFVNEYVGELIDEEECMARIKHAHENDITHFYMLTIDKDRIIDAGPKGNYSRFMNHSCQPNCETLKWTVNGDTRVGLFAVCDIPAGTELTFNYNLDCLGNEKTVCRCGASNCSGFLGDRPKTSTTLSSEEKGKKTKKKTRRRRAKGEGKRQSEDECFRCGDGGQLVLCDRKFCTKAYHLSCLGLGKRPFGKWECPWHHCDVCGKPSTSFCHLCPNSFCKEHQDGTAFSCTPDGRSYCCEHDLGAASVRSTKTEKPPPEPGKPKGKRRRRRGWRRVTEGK
# Hits are given with their value; i = inactive; ? = inconclusive; nt = not tested or not shown; [ ] = dose if it differs, or a comment.
SMILES,Env fusion inh,Shn3 3UTR inh,EBV LMP1 NFkB,Glyco luc inh,PAX8 inh HTS,NSD2 inh
CC(C)C[C@@H](CN(N=O)[C@@H](Cc1ccccc1)CN(C)N=O)N(CCc1ccccc1)N=O,i,i,i,i,i,nt
CC(=O)N1c2ccc(S(=O)(=O)N3CCC(C(=O)Nc4cccc(C)c4)CC3)cc2CC1C (stereo not drawn),i,i,i,i,i,i
C[C@@H]1CN([C@H](C)CO)C(=O)c2cc(-c3ccccc3F)cnc2O[C@@H]1CN(C)C(=O)c1cnccn1,nt,nt,nt,nt,i,nt
N#C/C(=C/c1ccc(Sc2nc3ccccc3[nH]2)o1)c1cccc(Br)c1,nt,i,i,i,nt,i
COc1cccc(CNC23CC4CC(CC(C4)C2)C3)c1OCc1ccccc1,62,i,i,i,i,i
C[C@@H]1CCCCO[C@@H](CN(C)C(=O)C2CCCCC2)[C@@H](C)CN([C@H](C)CO)C(=O)c2cc(NC(=O)Nc3ccc(F)cc3)ccc2O1,i,nt,nt,nt,i,nt
Fc1ccc(N=C2NN=C(c3cc(F)ccc3F)CS2)cc1,i,i,i,i,i,i
COc1ccc2c(c1)-c1c(ssc1=S)C(C)(C)N2S(=O)(=O)c1ccc(C)cc1,72.5,i,i,i,i,i
O=C(CCCN1C(=O)/C(=C/c2ccco2)SC1=S)Nc1ccccc1C(=O)O,i,i,i,i,i,nt
Cc1nc(Cl)c(C(=O)NCc2ccccc2)c(C)c1Cl,i,i,i,i,i,i
Cn1c(/C(C#N)=C/c2ccc(-c3ccc(S(N)(=O)=O)cc3)o2)nc2ccccc21,i,i,i,i,76,i
C=CC[C@@]1(C(=O)N2CCCCC2)N=C(c2ccc(OCCCO)cc2)O[C@@H]1c1ccccc1,i,nt,nt,nt,i,nt
CC(C)CC(=O)/C=C/n1c(=S)oc2ccccc21,i,96.7,66.4,i,i,i
O=C(c1ccco1)N1CCN(c2nc(C(F)(F)F)nc3c2nnn3Cc2ccccc2)CC1,67,i,i,i,nt,i
C[C@@H]1CN([C@H](C)CO)S(=O)(=O)c2ccc(C3=CCCC3)cc2O[C@H]1CN(C)Cc1ccccc1,i,nt,nt,nt,nt,nt
CCOC(=O)N1CCN(c2c(N3CCN(c4cccc(C)c4C)CC3)c(=O)c2=O)CC1,i,i,i,i,i,nt
CC(=Nc1ccccc1)C1=C(O)C(Cc2ccc(O)cc2)NC1=O (stereo not drawn),i,i,i,i,67,i
CC(=O)N(C)C[C@H]1Oc2cc(-c3ccncc3)ccc2S(=O)(=O)N([C@H](C)CO)C[C@H]1C,i,nt,nt,nt,nt,nt
Cc1cc(NO)c(C(C)C)cc1N=O,66,i,i,i,i,i
COC(=O)c1cc2c(c3c4cc(OC)ccc4n(S(=O)(=O)c4ccc(C)cc4)c13)C(=O)N(Cc1ccccc1)C2,?,nt,nt,nt,i,nt
COCCCN=C1NN=C(c2cc(C)n(-c3ccccc3F)c2C)CS1,i,i,i,i,i,i
Cc1ccc(-c2csc(NC(=O)C3CCN(S(=O)(=O)c4cccs4)CC3)n2)cc1,63.4,i,i,i,i,i
COc1ccc(NC(=O)Nc2ccc3c(c2)CC(=O)N([C@H](C)CO)C[C@@H](C)[C@@H](CN(C)C(=O)NC2CCCCC2)O3)cc1,i,nt,nt,nt,i,nt
Cn1c(CN2CCCCC2)nc2cc(NC(=O)c3ccccc3)ccc21,i,i,i,i,nt,i
CC(C)NC(=O)N(C)C[C@H]1Oc2ccc(NC(=O)Nc3ccc(F)cc3)cc2CC(=O)N([C@H](C)CO)C[C@@H]1C,i,nt,nt,nt,i,nt
SMILES,Env fusion inh,Shn3 3UTR inh,EBV LMP1 NFkB,Glyco luc inh,PAX8 inh HTS,NSD2 inh
Cc1ccccc1-c1nc(CN2CCC(C(=O)NCCC3=CCCCC3)CC2)c(C)o1,72.6,i,i,i,i,i
O=C(N[C@H]1CC[C@H](CCn2cc(Cc3ccccc3)nn2)O[C@H]1CO)c1cnccn1,i,nt,nt,nt,i,nt
Cn1cnc(S(=O)(=O)N2C[C@@H](O)COC[C@@H]3O[C@H](CC(=O)NCc4cccc(F)c4)CC[C@H]32)c1,i,nt,nt,nt,i,nt
O=C1C=C(Nc2ccccc2C(=O)O)c2ccccc2C1=O,i,i,i,i,i,nt
COC(=O)c1ccc(/C=C/C(=O)c2ccc(OC)c(OC)c2)cc1,nt,i,i,62.4,nt,i
C[C@H]1CN([C@@H](C)CO)C(=O)Cc2cc(NC(=O)Cc3ccccc3)ccc2O[C@@H]1CN(C)Cc1ccc(C(=O)O)cc1,i,nt,nt,nt,i,nt
NC(=S)n1[nH]c(-c2ccc([N+](=O)[O-])cc2)c(N=Nc2ccccc2[N+](=O)[O-])c1=O,i,i,i,i,i,i
C[C@@H]1CN([C@H](C)CO)C(=O)c2cc(NC(=O)Cc3ccccc3)ccc2O[C@@H](C)CCCCO[C@@H]1CN(C)Cc1ccc(C(F)(F)F)cc1,65[16.7 µM],nt,nt,nt,87,nt
O=C(O)CSCC(=O)Nc1ccc(C2CCCCC2)cc1,97.9,i,57.9,i,nt,i
Cc1ccc(S(=O)(=O)N(C)C[C@@H]2Oc3ccc(NC(=O)Nc4cccc5ccccc45)cc3CC(=O)N([C@H](C)CO)C[C@@H]2C)cc1,56.5[16.7 µM],nt,nt,nt,nt,nt
Cc1nc(SCC(=O)c2cccc([N+](=O)[O-])c2)n[nH]1,nt,i,55.2,i,nt,nt
CCOC(=O)[C@]12CCC=C1N(Cc1ccc(Cl)cc1Cl)C(=O)[C@H](CC(=O)N1CCN(C(=O)c3ccco3)CC1)C2,i,nt,nt,nt,79,nt
Cc1ccc(OCCN2CCN(c3ncnc4sc(C)c(C)c34)CC2)cc1,85,i,i,i,nt,nt
CCOc1ccccc1N(CC(=O)N1CCCC1)S(C)(=O)=O,i,i,49,i,i,i
CC(C)(C)[S@@](=O)N1Cc2cc(C(=O)NCCc3ccncc3)nc(-c3cccc(-c4ccccc4)c3)c2[C@H]1CCO,nt,nt,nt,nt,i,nt
CN(C)C(=O)c1ccc(-c2ccc(C3[C@@H]4CN(Cc5nccs5)C[C@H]3N4)cc2)cc1 (stereo partly drawn),nt,nt,nt,nt,i,nt
CC(C)c1cn(CC[C@H]2CC[C@@H](NC(=O)C3CCCC3)[C@@H](CO)O2)nn1,i,nt,nt,nt,i,nt
Cc1nc2ccccc2c(=O)n1NC(=O)c1c(O)c2c(n(CC(C)C)c1=O)CCCC2,i,i,i,i,nt,i
CCCC(=O)NC(c1ccccc1)c1ccc2cccnc2c1O (stereo not drawn),i,93,i,i,79,i
C[C@@H]1CCCCO[C@H](CN(C)C(=O)Nc2ccc(C(F)(F)F)cc2)[C@H](C)CN([C@@H](C)CO)C(=O)c2cc(NS(=O)(=O)c3ccc(Cl)cc3)ccc2O1,i,nt,nt,nt,88.6,nt
CCCNC(=O)N1CCC2(CC1)CN(C(=O)NC1CCCC1)[C@@H](CO)c1[nH]c3cc(OC)ccc3c12,nt,nt,nt,nt,i,nt
COc1cccc(CN(C)C(=O)c2cccc(S(=O)(=O)N3CCN(c4ccccc4)CC3)c2)c1,i,85.4,i,i,i,i
Cc1nc2sc(C(N)=O)c(N)c2c2c1CCCC2,i,i,51.3,i,i,i
CCc1ccc(NC(=O)C2=CC(c3ccc(OC)c(OC)c3)=NS(=O)(=O)N2C)cc1,56,i,i,i,i,nt
N#Cc1ccc(CSc2nnc(COc3ccccc3)n2-c2ccccc2)cc1,75,i,i,i,nt,i
Oc1c(C(c2ccccc2Cl)N2CCCC2)ccc2cccnc12 (stereo not drawn),i,87,i,i,i,i
Cc1[nH]n(-c2ccc(Cl)cc2)c(=O)c1C=NC12CN3CN(CN(C3)C1)C2,nt,i,i,i,81,i
